Results on 14 compounds are retold here after PubChem BioAssay (Tox21).

SMILES strings stand for the structures. A number with no mark means an inactive call. Results filed as inconclusive are left out. Activity calls are given as the source filed them. Unless noted, the call rests on the fitted dose curve; in most records, active means well fitted curve in the direction sought with a large enough effect in the repeat runs; inconclusive means weak or mixed curves; inactive means no such curve, though single readings can be large; an effect the other way counts as inactive or inconclusive.

Assay [1] can be described thus: qHTS assay for small molecules that induce genotoxicity in human embryonic kidney cells expressing luciferase-tagged ATAD5 (AID 651632). Further: nearly all actives have a fitted effect of over 15% in size. Further: potency means the concentration at half of the fitted maximal effect. The procedure, abridged:
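Cells were seeded at 2,000 per well, dosed with compound, and incubated 16 hr at 37C in 5% CO2. Luciferase activity was then quantified after a 30 min room-temperature incubation with Amplite.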
(In general: qHTS replaces the single test concentration by a dilution series.)

Assay [2] in a line: qHTS assay for small molecules that induce genotoxicity in human embryonic kidney cells expressing luciferase-tagged ATAD5 - cell viability (AID 651634; calls by dose curve; further: nearly all actives have a fitted effect of over 25% in size). The procedure, abridged:
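Cells (HEK293T, luciferase-tagged ATAD5) are seeded at 2,000 per well, dosed with compound or DMSO vehicle, and incubated 15.5 hr at 37C and 5% CO2. CellTiter-Fluor is added for 30 min before fluorescence is measured.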

The nature of assay [3]: qHTS assay for small molecule disruptors of the mitochondrial membrane potential - cell viability (AID 720634; calls by dose curve;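 further: human HepG2 liver cancer cells; series mostly up to about 83 µM; nearly all actives have a fitted effect of over 20% in size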). The procedure, abridged:
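Cytotoxicity was measured by ATP quantitation in HepG2 wells that had first been treated with compound for 1 hr and stained with m-MPI dye; CellTiter-Glo incubation was 30 min at room temperature.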

Assay [4] in a line: qHTS assay for small molecule disruptors of the mitochondrial membrane potential (AID 720635). Further: potency means the concentration at half of the fitted maximal effect. The method in brief: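 HepG2 cells (2,000/well) attached overnight at 37C, then took compound for 1 hr at 37C, 5% CO2. Mito-MPS dye was added for 30 min; fluorescence was read at 490/535 nm (monomers) and 540/590 nm (aggregates).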
Assay [5] can be described thus: qHTS assay to test for compound auto fluorescence at 590 nm (red) in HepG2 cells (AID 720674). The method in brief: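 Rose Bengal sodium served as the red fluorophore standard. HepG2 monolayers (overnight attachment, MEM with 10% FBS) were exposed to test compounds for 1 hr at 37 C and read at Ex 540/Em 590 nm.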
Assay [6] can be described thus: qHTS assay to test for compound auto fluorescence at 535 nm (green) in HepG2 cells (AID 720675).
The nature of assay [7]: qHTS assay to test for compound auto fluorescence at 460 nm (blue) in HEK293 cells (AID 720678). The method in brief: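 After cell attachment (4-5 hr, 37C), compounds were pinned onto HEK293 monolayers in 10% dialyzed FBS medium. The blue channel (405/460 nm) was read following overnight culture. Equivalency was calculated against triamterene.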
Assay [8] is described as follows: qHTS assay to test for compound auto fluorescence at 535 nm (green) in HEK293 cells (AID 720680).
A short description of assay [9]: qHTS assay to test for compound auto fluorescence at 460 nm (blue) in HEK293 cell free culture (AID 720681). The method in brief: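 Test compounds were pinned into cell-free culture medium (DMEM with 10% FBS) and fluorescence was read directly at Ex/Em 405/460 nm. Signals were expressed as fluorescence equivalents of triamterene, with DMSO vehicle as control.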
Assay [10] is described as follows: qHTS assay to test for compound auto fluorescence at 535 nm (green) in HEK293 cell free culture (AID 720682). The method in brief: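 Read-out: 485/535 nm fluorescence intensity, calibrated against fluorescein. Medium only (DMEM + 10% FBS, no cells); test compound or DMSO vehicle added by pintool before plate reading.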
Assay [11] can be described thus: qHTS assay to test for compound auto fluorescence at 590 nm (red) in HEK293 cell free culture (AID 720683). The method in brief: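 Tox21 10K library compounds were pinned into cell-free DMEM with 10% FBS and fluorescence was read at excitation 540 nm. Activity is expressed as Rose Bengal sodium equivalency.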
Assay [12] can be described thus: qHTS assay to test for compound auto fluorescence at 590 nm (red) in HepG2 cell free culture (AID 720684). The procedure, abridged:
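Readout: intrinsic compound fluorescence at 590 nm emission after 540 nm excitation, scaled to Rose Bengal sodium. Matrix was cell-free MEM with 10% FBS; DMSO vehicle wells served as control.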

A short description of assay [13]: qHTS assay to test for compound auto fluorescence at 460 nm (blue) in HepG2 cell free culture (AID 720685). The procedure, abridged: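 Cell-free plates of MEM plus 10% FBS received 23 nL compound or DMSO vehicle; blue-channel (405/460 nm) intensity scored against triamterene as reference fluorophore.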
A short description of assay [14]: qHTS assay to test for compound auto fluorescence at 535 nm (green) in HepG2 cell free culture (AID 720686).
Assay [15] can be described thus: qHTS assay to test for compound auto fluorescence at 460 nm (blue) in HepG2 cells (AID 720687). The method in brief: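 Cells (2,000/well in MEM with 10% FBS) attached overnight at 37 C, then were exposed to compound or DMSO for 1 hr at 37 C, 5% CO2. Fluorescence read at Ex/Em 405/460 nm, expressed as triamterene-equivalent signal.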
Assay [16] can be described thus: qHTS assay for small molecule agonists of the p53 signaling pathway - cell viability (AID 651633; calls by dose curve;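 further: p53RE-bla HCT reporter cells with a stable beta-lactamase p53 reporter; series mostly up to about 83 µM; nearly all actives have a fitted effect of over 30% in size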). The method in brief:
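p53RE-bla cells, seeded at 4,000 per well and rested 5 h at 37 C/5% CO2, received compounds in DMSO for 16 h at 37 C. CellTiter-Glo was then added, and luminescence was read after 30 min at room temperature to gauge cytotoxicity.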

A short description of assay [17]: qHTS assay to test for compound auto fluorescence at 590 nm (red) in HEK293 cells (AID 720679). The method in brief: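 Plates of HEK293 cells (10% dialyzed FBS) are treated with 23 nL compound or DMSO vehicle after a 4-5 hr attachment period, incubated overnight at 37C, and read for red fluorescence at 540/590nm.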
Assay [18] has as its target Glucocorticoid receptor (Homo sapiens) (UniProt P04150). As to the kind of experiment: qHTS assay to identify small molecule agonists of the glucocorticoid receptor (GR) signaling pathway (AID 720691; active means well fitted activation curve with a large enough effect in the signal ratio in the repeat runs, not every such curve was filed as active; the % refers to the signal ratio). The method in brief: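 Steps: seed GR-bla HeLa cells, incubate 4 h at 37 C/5% CO2; pin-transfer DMSO-dissolved compounds; incubate 18 h at 37 C; add LiveBLAzer B/G FRET substrate; after 2 h at room temperature, measure fluorescence.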

Assay [19] has the same target. In words: qHTS assay to identify small molecule antagonists of the glucocorticoid receptor (GR) signaling pathway (AID 720692; active means well fitted inhibition curve with a large enough effect in the signal ratio in the repeat runs, not every such curve was filed as active; the % refers to the signal ratio). The procedure, abridged:
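Antagonism was scored as loss of dexamethasone-driven (5 nM final) reporter signal in HeLa cells bearing a glucocorticoid response element–beta-lactamase construct, after 18 h compound exposure at 37 C and 2 h FRET substrate loading.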
On the % scale 0 is the no-effect control and ±100 the full control effect.

Sequence of Glucocorticoid receptor (Homo sapiens) (P04150 whole entry, looked up): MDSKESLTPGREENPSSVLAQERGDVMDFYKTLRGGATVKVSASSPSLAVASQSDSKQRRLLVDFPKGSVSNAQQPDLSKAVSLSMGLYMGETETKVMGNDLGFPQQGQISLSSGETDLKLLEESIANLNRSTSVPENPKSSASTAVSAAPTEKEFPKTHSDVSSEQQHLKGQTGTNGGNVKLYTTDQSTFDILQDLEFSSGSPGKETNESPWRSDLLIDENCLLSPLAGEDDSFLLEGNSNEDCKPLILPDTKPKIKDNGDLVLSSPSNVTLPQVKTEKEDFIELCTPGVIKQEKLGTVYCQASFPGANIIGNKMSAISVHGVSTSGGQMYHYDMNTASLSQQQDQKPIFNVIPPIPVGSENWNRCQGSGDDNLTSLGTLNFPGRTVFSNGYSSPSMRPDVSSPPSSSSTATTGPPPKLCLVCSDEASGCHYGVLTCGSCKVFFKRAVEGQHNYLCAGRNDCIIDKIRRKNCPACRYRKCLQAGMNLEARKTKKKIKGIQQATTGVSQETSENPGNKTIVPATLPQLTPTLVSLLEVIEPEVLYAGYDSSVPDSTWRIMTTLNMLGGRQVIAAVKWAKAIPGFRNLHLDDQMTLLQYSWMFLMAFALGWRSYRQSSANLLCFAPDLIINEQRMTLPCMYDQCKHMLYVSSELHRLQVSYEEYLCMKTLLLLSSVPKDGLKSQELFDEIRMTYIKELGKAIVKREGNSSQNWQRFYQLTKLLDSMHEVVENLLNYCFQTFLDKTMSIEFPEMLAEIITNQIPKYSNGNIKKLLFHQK

Turning to `O=C(O)CN(CCN(CC(=O)O)CC(=O)O)CCN(CC(=O)O)CC(=O)O`, the Potency in assay [1] is 26.6 µM (active). In addition, the Potency result in assay [2], in assay [3] and in [4] was “inactive” each time. Further, the compound was classed as inactive in [5], in assay [6], in assay [7], in assay [8], in [9] and in assay [10]. For the same compound, the outcome in assay [11], in assay [12], in [13], in assay [14] and in assay [15] was inactive.
Turning to `CCN(CC)CCNC(=O)COc1ccc(Cl)cc1`, the Potency entry in [1], in assay [16], in [2], in assay [18] and in [19] was “inactive” throughout. Also, the call in assay [5], in [6], in assay [7], in [17], in assay [8] and in assay [9] was inactive. Also, the outcome in assay [10], in [11], in [12], in assay [13] and in assay [14] was inactive.
`O=C1Nc2ccc([N+](=O)[O-])cc2C1=O`: the Potency entry in assay [1], in [16] and in assay [19] was “inactive” in each case. Further, the Potency in assay [4] was 68.5 µM (active). The result in [6], in assay [7], in [17], in assay [8], in assay [9] and in [10] was inactive. Besides, the compound was classed as inactive in assay [11], in assay [12], in [13], in assay [14] and in assay [15].
Turning to `CC1=NN(c2cc(Cl)c(S(=O)(=O)O)cc2Cl)C(=O)C1N=Nc1ccc(S(=O)(=O)O)cc1` (stereo unspecified), the Potency result in assay [1], in assay [16], in assay [3] and in [4] was “inactive” in each case. Moreover, the compound was classed as inactive in assay [5], in assay [6], in [7], in [8], in [9] and in [10]. Also, the compound was classed as inactive in [11], in [12], in assay [13] and in assay [14].
For the compound `CN1CCN(C2=Nc3cc(F)ccc3Cc3ccccc32)CC1`, the Potency entry in assay [1], in [16], in assay [3], in assay [18] and in assay [19] was “inactive” each time. Further, the compound was classed as inactive in assay [6], in assay [7], in assay [17], in [9], in assay [10] and in [11]. In addition, the compound was classed as inactive in [13] and in assay [14].
In the case of `Cc1cc2c(s1)Nc1ccccc1N=C2N1CCN(C)CC1`, the Potency entry in assay [1], in [16], in [3], in assay [4], in assay [18] and in [19] was “inactive” each time. Further, the call in assay [5], in assay [6], in assay [7], in assay [9], in [10] and in assay [11] was inactive. Also, the outcome in assay [12], in [13], in assay [14] and in assay [15] was inactive.
For `O=C(O)[C@@H](O)[C@H](O)[C@H](O)[C@@H](O)C(=O)O`, the Potency result in assay [1], in [16], in [3] and in assay [4] was “inactive” each time. Further, the compound was called inactive in [5], in assay [6], in assay [7], in assay [17], in assay [8] and in assay [10]. Moreover, the call in assay [11], in [12], in [13], in assay [14] and in [15] was inactive.
As for `Cc1ccccc1C(=O)Nc1ccc(C(=O)N2CCCC(O)c3cc(Cl)ccc32)c(C)c1` (stereo unspecified), the Potency entry in assay [1], in assay [16] and in assay [3] was “inactive” in each case. Also, in [4], the Potency is 10.6 µM (active). In addition, the call in assay [5], in assay [6], in assay [7], in [17], in assay [8] and in assay [10] was inactive. Besides, the call in assay [11], in assay [12], in assay [13] and in assay [14] was inactive.
For `CC1(O)CSC(C)(O)CS1` (stereo unspecified), the Potency result in [1], in [16], in assay [3] and in [19] was “inactive” each time. Further, the result in assay [5], in assay [6], in assay [7], in [17], in assay [8] and in [9] was inactive. Moreover, the call in [10], in assay [11], in assay [12], in assay [13], in assay [14] and in assay [15] was inactive.
For the compound `Cc1ccc(C(C)C)cc1O`, the Potency result in assay [1], in [16], in assay [3], in assay [18] and in assay [19] was “inactive” in each case. For the same compound, the Potency in assay [4] was 48.6 µM (active). Besides, the call in [6], in [7], in [17], in [9], in [10] and in [11] was inactive. In addition, the call in assay [12], in [13], in assay [14] and in assay [15] was inactive.
In the case of `COC(=O)C(C)O` (stereo unspecified), the Potency result in assay [1], in assay [2], in assay [3] and in [4] was “inactive” throughout. Moreover, the compound was classed as inactive in assay [5], in assay [6], in [7], in assay [17], in assay [8] and in [9]. Further, the compound was called inactive in [10], in assay [11], in assay [13], in [14] and in [15].
Regarding `Oc1ccccc1F`, the Potency entry in assay [1], in assay [2], in [3], in [4], in [18] and in [19] was “inactive” each time. In addition, the compound was classed as inactive in assay [5], in assay [6], in assay [7], in assay [17], in [8] and in assay [9]. Moreover, the compound was called inactive in assay [10], in assay [11], in assay [12], in [13], in assay [14] and in assay [15].
Turning to `CS(=O)(=O)c1ccc([C@@H](O)[C@@H](CF)NC(=O)C(Cl)Cl)cc1`, the Potency result in assay [1], in assay [16], in [3], in assay [4] and in assay [19] was “inactive” in each case. Further, in [5], the fluorescence, relative to Rose Bengal is -0.165% [at 18.6 µM]. Further, the fluorescence, % of fluorescein control was -0.0021% [at 18.6 µM] in assay [6] and -0.0102% [at 18.6 µM] in [14]. Moreover, the fluorescence, % of triamterene in assay [7] is -0.0281% [at 18.6 µM]. Further, the fluorescence, % of fluorescent control was 0.0865% [at 18.6 µM] in assay [17], 0.0627% [at 18.6 µM] in assay [9], -0.0062% [at 18.6 µM] in assay [13] and -0.0647% [at 18.6 µM] in assay [15]. For the same compound, the fluorescence, % of fluorescein in assay [8] was 0.0111% [at 18.6 µM]. The activity change in assay [10] is -0.0234% [at 18.6 µM]. Moreover, the fluorescence, % of Rose Bengal in assay [12] was 0.294% [at 18.6 µM].
As for `CCCCN1C[C@H](O)[C@@H](O)[C@H](O)[C@H]1CO`, the Potency result in assay [1], in [16], in [3], in [18] and in [19] was “inactive” throughout. Also, the call in assay [5], in assay [6], in assay [7], in [17], in assay [8] and in [9] was inactive. Further, the compound was classed as inactive in assay [10], in assay [11], in assay [12], in assay [13], in assay [14] and in assay [15].
